± gives the standard deviation of the averaged measurements.
Columns and labels:
[1] = test system: DLD1; test: cell viability (CellTiter-Glo) relative to plate median (fraction of plate median); higher = more viable cells; conditions: 5 µM; treatment time 24 h; reporter: 7TFP
Method in brief: (§1)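 Colorectal cancer cell lines stably carrying lentiviral TCF/Wnt firefly luciferase reporters (7TFP or TCF4/Wnt) were plated in 384-well plates and, 24 h later, given library compounds at a final 5 µM for 24 h. Firefly luciferase or CellTiterGlo luminescence was read on parallel plates with a Tecan F500 reader. Each well's signal was normalised to the plate median in webcellHTS2 (additive, without log transformation). Values are the mean of two independent replicates.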

[2] = test system: HCT116; test: as above; conditions: 5 µM; treatment time 24 h; reporter: TCF4/Wnt
Method in brief: as §1

[3] = test system: SW480; test: as above; conditions: 5 µM; treatment time 24 h; reporter: 7TFP
Method in brief: as §1

[4] = test system: DLD1; test: TCF/Wnt firefly luciferase reporter signal relative to plate median (fraction of plate median); higher = higher Wnt reporter signal; conditions: 5 µM; treatment time 24 h; reporter: 7TFP
Method in brief: as §1

[5] = test system: SW480; test: as above; conditions: 5 µM; treatment time 24 h; reporter: 7TFP
Method in brief: as §1

| SMILES | cell viability [1] | cell viability [2] | cell viability [3] | TCF/Wnt firefly luciferase reporter signal [4] | TCF/Wnt firefly luciferase reporter signal [5] |
| --- | --- | --- | --- | --- | --- |
| COc1ccc2c(c1)OC[C@@H](Cc1ccc(OC)c(OC)c1)[C@H]2O | 1.09 ± 0.078 | 1.06 ± 0.11 | 0.993 ± 0.095 | 0.944 ± 0.011 | 0.94 ± 0.018 |
| CC1(C)S[C@@H]2[C@H](NC(=O)[C@H](C(=O)O)c3ccsc3)C(=O)N2[C@H]1C(=O)O | 1.09 ± 0.092 | 1.045 ± 0.0071 | 1.03 ± 0.052 | 0.871 ± 0.069 | 1.075 ± 0.0071 |
| Cc1cc(O)c(C=O)c2c1C(=O)Oc1c(C)c(O)c3c(c1O2)C(O)OC3=O (stereo not given) | 0.975 ± 0.092 | 1.11 | 0.988 ± 0.017 | 1.04 ± 0.068 | 1.02 ± 0.036 |
| C[n+]1cccc(C(=O)[O-])c1 | 1.03 ± 0.021 | 0.938 ± 0.0085 | 1.01 ± 0.018 | 1.15 ± 0.071 | 1.11 ± 0.092 |
| O=C(O)c1cc(=O)c(O)c2c(O)c(O)c(O)cc2c1 | 0.948 ± 0.066 | 0.82 ± 0.04 | 1 ± 0.05 | 0.806 ± 0.25 | 0.993 ± 0.12 |
| NC1(C(=O)O)CC1 | 0.997 ± 0.061 | 0.9665 ± 0.0021 | 0.9795 ± 0.0064 | 0.885 ± 0.045 | 0.919 ± 0.059 |
| O=C(/C=C/c1ccc(O)c(O)c1)O[C@H](Cc1ccc(O)c(O)c1)C(=O)O | 1.04 ± 0.014 | 0.947 ± 0.09 | 0.998 ± 0.031 | 0.854 ± 0.015 | 0.934 ± 0.054 |
| O=c1c(-c2ccc(O)cc2)coc2cc(O)cc(O)c12 [Genistein (Biofocus)] | 1.05 ± 0.078 | 1.04 ± 0.09 | 1.08 ± 0.099 | 1.21 ± 0.15 | 1.06 ± 0.021 |
| CO[C@H]1C[C@H](O[C@H]2[C@H](C)[C@@H](O[C@@H]3O[C@H](C)C[C@H](N(C)C)[C@H]3O)[C@@H](C)C[C@@]3(CO3)C(=O)[C@H](C)[C@@H](O)[C@@H](C)[C@@H](C)OC(=O)[C@@H]2C)O[C@@H](C)[C@@H]1O | 0.97 ± 0.0028 | 0.91 ± 0.087 | 0.915 ± 0.05 | 0.869 ± 0.05 | 1.05 ± 0.1 |
| O=c1cc[nH]c(=S)[nH]1 [Thiouracil] | 1.08 ± 0.17 | 1.12 ± 0.11 | 1.04 ± 0.064 | 0.944 ± 0.093 | 0.8625 ± 0.00071 |
| C[C@@H]1CC[C@H]2C(C)(C)[C@H]3C[C@@]12CC[C@@]3(C)O | 1.02 ± 0.029 | 1.07 ± 0.057 | 1.03 ± 0.021 | 1.03 ± 0.014 | 0.94 ± 0.083 |
| O=C(OCc1ccccc1)c1ccccc1 | 1.03 ± 0.035 | 0.996 ± 0.062 | 0.928 ± 0.029 | 0.954 ± 0.14 | 0.999 ± 0.1 |
| COc1cc(C)c(C(=O)Oc2cc(C)c(C(=O)O)c(O)c2C)c(O)c1C=O | 1.06 ± 0.014 | 0.9725 ± 0.0021 | 1.03 ± 0.014 | 1.06 ± 0.078 | 1.12 ± 0.085 |
| C#C[C@]1(O)CC[C@H]2[C@@H]3CCc4cc(O)ccc4[C@H]3CC[C@@]21C | 0.934 ± 0.016 | 0.972 ± 0.054 | 0.9755 ± 0.0092 | 1.08 ± 0.078 | 1.04 ± 0.021 |
| O=C1N=C(O)NC1(c1ccccc1)c1ccccc1 | 1.06 ± 0.05 | 0.957 ± 0.015 | 1.005 ± 0.0071 | 1.08 ± 0.021 | 1.08 ± 0.021 |
| CC(=O)OCC(=O)[C@@]1(O)CC[C@H]2[C@@H]3CCC4=CC(=O)C=C[C@]4(C)[C@H]3[C@@H](O)C[C@@]21C | 0.992 ± 0.04 | 0.864 ± 0.1 | 0.936 ± 0.0042 | 1.08 ± 0.11 | 1.11 ± 0.092 |
| Cc1c(NC(C)C)c(=O)n(-c2ccccc2)n1C | 1.01 ± 0.014 | 1.05 ± 0.15 | 1.03 ± 0.045 | 0.95 ± 0.21 | 0.942 ± 0.0014 |
| Cc1c(OCC(F)(F)F)ccnc1C[S+]([O-])c1nc2ccccc2[nH]1 (stereo not given) | 1.07 ± 0.14 | 1.02 ± 0.061 | 0.932 ± 0.0014 | 1.09 ± 0.021 | 0.959 ± 0.011 |
| CC1(C)C(=O)C=CC2(C)C1C=CC1(C)C2CCC2(C)C(c3ccoc3)OC(=O)C3OC312 (stereo not given) | 1.07 ± 0.042 | 1.1 ± 0.13 | 1.05 | 1.01 ± 0.1 | 0.964 ± 0.094 |
| COc1ccc(/C=C/C(=O)c2ccc(O)cc2O)cc1 | 0.938 ± 0.088 | 0.947 ± 0.065 | 1.035 ± 0.0071 | 1.085 ± 0.0071 | 0.794 ± 0.054 |
| N[C@@H](Cc1cc(I)c(Oc2ccc(O)c(I)c2)c(I)c1)C(=O)O [LIOTHYRONINE (L- isomer) SODIUM] | 0.994 ± 0.093 | 1.04 ± 0.091 | 1.11 ± 0.064 | 1.14 ± 0.17 | 1.055 ± 0.0071 |
| C=C(C)[C@@H]1CC[C@]2(C(=O)O)CC[C@]3(C)[C@H](C[C@H]4OC(=O)C[C@@H](O)[C@]5(C)[C@@H]4[C@@]3(C)CC[C@H]5C(=C)C)[C@@H]12 [Chiisanogenin (12)] | 0.9945 ± 0.00071 | 1.02 ± 0.12 | 0.968 ± 0.023 | 1.11 ± 0.028 | 1.12 ± 0.028 |
| CC(=O)O[C@@H]1CC2C(C)(C)[C@H](O)C=C[C@]2(C)C2CC[C@@]3(C)[C@H](c4ccoc4)OC(=O)C4OC43[C@@]21C (stereo not given in full) | 1.05 ± 0.064 | 1.08 ± 0.092 | 1.06 ± 0.028 | 0.97 ± 0.042 | 0.926 ± 0.1 |
| N[C@@H](Cc1cc(I)c(Oc2cc(I)c(O)c(I)c2)c(I)c1)C(=O)O | 1.01 ± 0.037 | 1.11 ± 0.042 | 0.978 ± 0.018 | 1.19 ± 0.057 | 1.17 ± 0.05 |
| CC(=O)O[C@@H]1C2=C(C)C=C(O2)[C@H]2O[C@]2(C)C[C@H]2C=C(C(=O)O2)[C@H](OC(C)=O)CC1[C@@]1(C)CO1 (stereo not given in full) [bipinnatin H] | 1.1 ± 0.13 | 1.08 ± 0.17 | 0.984 ± 0.023 | 0.897 ± 0.16 | 0.7915 ± 0.0021 |
| C=C[C@@]1(C)CC(=O)[C@@]2(O)[C@](C)(O1)[C@@H](O)[C@@H](O)C1C(C)(C)CC[C@H](O)[C@@]12C (stereo not given in full) | 0.9975 ± 0.0035 | 0.96 ± 0.051 | 1.02 ± 0.014 | 0.923 ± 0.042 | 0.976 ± 0.13 |
| C=CCSSSCC=C | 1.05 ± 0.09 | 1.09 ± 0.014 | 0.99 ± 0.042 | 1.02 ± 0.073 | 0.874 ± 0.013 |

Source: the supplement of paper PMC6522484
